# GLP-1R inv ag – acts as inverse agonist at human GLP-1 receptor; P43220; HEK293 GLP-1R CRE-luciferase, luminescence, 24 h; GLP-1R form is constitutively active; Potency, µM (top dose mostly 38.3 µM), for inactives: top-dose activity change, negative = inhibition, hits mostly inhibitors; 410,000 tested, 1.6% active; further: on the % scale 0 is the no-effect control and ±100 the full control effect; nearly all actives have a fitted effect of over 55% in size
#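 Inverse agonism was detected as reduced cAMP-driven luciferase luminescence after 24 h compound treatment. The cells were HEK293 clones expressing constitutively active human GLP-1R with the reporter. Reporter-only and GPR119 cell lines served as counterscreen controls.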
# Gal4-VP16 FLuc – inhibits Gal4-VP16 luciferase reporter, ROR gamma counter-screen | Drosophila S2 Gal4-VP16 UAS-luciferase, luminescence, 20 h | Potency, µM (doses to about 53.6 µM), for the others: at the top dose activity, negative = inhibition, most hits filed as inhibitors | 310,000 tested, 3.5% active | AID 2546;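 further: Gal4-VP16 expression switched on by copper sulfate through the metallothionein promoter; on the % scale 0 is the no-effect control and ±100 the full control effect; nearly all actives have a fitted effect of over 50% in size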
# RORg inh – inhibitors of mouse ROR gamma transcriptional activity. P51450. Drosophila S2 Gal4-RORgamma UAS-luciferase reporter, 20 h. Potency, µM (series often up to 53.6 µM), inactives show at the top dose activity change, negative = inhibition, most hits filed as inhibitors. 310,000 tested, 5.4% active; further: on the % scale 0 is the no-effect control and ±100 the full control effect; nearly all actives have a fitted effect of over 60% in size
# Target sequence (P51450 whole entry, looked up, the tested form may be a part): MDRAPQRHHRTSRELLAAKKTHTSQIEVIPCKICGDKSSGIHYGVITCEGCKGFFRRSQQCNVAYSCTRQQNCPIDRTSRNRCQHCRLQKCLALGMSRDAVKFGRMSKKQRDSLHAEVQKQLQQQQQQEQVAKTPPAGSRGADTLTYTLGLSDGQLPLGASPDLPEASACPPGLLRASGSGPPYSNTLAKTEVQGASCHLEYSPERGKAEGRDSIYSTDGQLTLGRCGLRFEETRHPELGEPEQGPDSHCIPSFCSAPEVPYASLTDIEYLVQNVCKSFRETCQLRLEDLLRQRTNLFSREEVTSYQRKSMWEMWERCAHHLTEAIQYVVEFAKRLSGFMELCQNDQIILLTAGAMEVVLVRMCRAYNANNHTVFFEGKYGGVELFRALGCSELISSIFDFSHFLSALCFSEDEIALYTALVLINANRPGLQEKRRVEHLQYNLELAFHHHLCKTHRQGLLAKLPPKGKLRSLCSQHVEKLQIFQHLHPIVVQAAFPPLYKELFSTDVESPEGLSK
#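 Luciferase reporter read in Schneider cells carrying Gal4-RORγ (mouse) and UAS-Photinus luciferase; cells given compound 1 h before 700 uM copper sulfate induction, then incubated 20 h at ambient temperature.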
# GLP-1R agonist – activates the human GLP-1 receptor | P43220 | HEK293 GLP-1R CRE-luciferase, luminescence, 4-6 h; cells express a hypersensitive GLP-1R form | Potency, µM (titrated, usually from 45.6 µM), inactives show at the top dose activation, actives largely listed as activators | 380,000 tested, 0.007% active; further: % of control where 0% means no effect
# HEK293 tox – cytotoxic in the GLP-1 receptor inverse agonist counter-screen; 410,000 tested, 0.13% active; Potency, µM (titrated, usually from 38.3 µM), for inactives: top-dose activity change, negative = inhibition, usual class: inhibitors; HEK293 cAMP-luciferase reporter cells, luminescence, 24 h; AID 624418;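 further: loss of luciferase light is scored as toxicity; on the % scale 0 is the no-effect control and ±100 the full control effect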
#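 Step one: seed cells (200 cells/uL, DMEM with 10% Nu serum, 1% pen-strep). Step two: 12-hour incubation at 37 deg C. Step three: pin 23 nL compound, incubate 24 hr. Step four: add luciferase reagent, read luminescence 12 min later.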
# Starred values were filed as active, the others as inactive; ? = inconclusive; nt = no result shown; [ ] = another dose, or the depositor's remark. Most compounds without a hit are left out; they make up all but 5.9% or so of the library. The call rests on the fitted dose curve; in most records, active means well fitted curve in the direction sought with a large enough effect; inconclusive means small, poorly fitted or top-dose-only effect, or another doubt; inactive means no such curve, though single readings can be large; an effect the other way counts as inactive or inconclusive. Potency means the concentration at half of the fitted maximal effect.
SMILES,GLP-1R inv ag,Gal4-VP16 FLuc,RORg inh,GLP-1R agonist,HEK293 tox
CC(C)c1c(C(=O)N/N=C/C=C/c2ccccc2)nnn1-c1nonc1N,?,5.6µM*,4.5µM*,-4%,-33%
CCN(CC)S(=O)(=O)c1cc(NC(=O)C2CCN(c3ncnc4sc(C)c(C)c34)CC2)ccc1Cl,2.5µM*,nt,nt,-23%,-4%
CC(C)[C@H](N)C(=O)N[C@@H](CCC(N)=O)C(=O)NCC(=O)N[C@@H](CCC(=O)O)C(=O)N[C@@H](CCC(=O)O)C(=O)N[C@@H](CO)C(=O)N[C@@H](CC(N)=O)C(=O)N[C@@H](CC(=O)O)C(=O)N[C@@H](CCCCN)C(=O)O,nt,-4%,0%,nt,nt
O=C(CNCc1ccccn1)Nc1ccc([N+](=O)[O-])cc1C(=O)Nc1ccccc1F,2%,-19%,20µM*,8%,16%
Cc1cc(C)n(CC(O)Cn2c3ccccc3c3ccccc32)n1 (centres undefined),10µM*,?,?,4%,0%
O=C1CC(N(CCc2ccccc2)C(=S)Nc2ccccc2)C(=O)N1c1ccc(F)cc1 (centres undefined),4.5µM*,1%,34%,0%,?
COc1cccc(C(=O)N2N=C(c3ccccc3)CC2(O)C(F)(F)F)c1 (centres undefined),?,20µM*,18µM*,17%,-21%
Cc1noc2ncnc(Sc3ccc(Cl)cc3)c12,-21%,6.3µM*,7.1µM*,-30%,-21%
S=c1[nH]c(-c2ccccc2)cn1/N=C/c1ccccc1Br,3%[0.307 µM],?,1µM*,-2%,1%[0.307 µM]
CCOC(=O)C1CCCN(C(=O)c2ccc3c(c2)N(Cc2ccccc2F)C(=O)c2ccccc2S3=O)C1 (centres undefined),9%,nt,nt,-1%,-10%
O/C(=C\c1nc2ccccc2nc1/C=C(\O)c1ccccc1)c1ccccc1,?,5%[10 µM],10µM*,-17%,3%
CCC1(c2ccccc2)SCC(c2ccccc2)=NC1=O (centres undefined),3.2µM*,nt,nt,9%,-8%
Cc1ccc2c(c1)-c1[nH]c(=S)ncc1CS2,-11%,-13%,2.2µM*,-3%,3%
COc1cc(C(=O)NCCC(=O)NC(C)C)cc(OC)c1OC,13%,8%,-9%,0%,12%
Cc1ccc(Cl)cc1NC(=S)NN,?,?,8.9µM*,12%,-28%
CCC/C=C/c1ccc(CN2C(CC(C)C)C(=O)N(Cc3cn(CCC4OCCO4)nn3)CCS2(=O)=O)cc1 (centres undefined),?,nt,nt,-3%,-18%
Cc1ccc(N(CC(O)Cn2c3ccccc3c3ccccc32)S(C)(=O)=O)cc1 (centres undefined),?,9%,2%,14%,-3%
CN1CCN(S(=O)(=O)c2ccc(Cc3ccc(S(=O)(=O)N4CCN(C)CC4)cc3)cc2)CC1,5.6µM*,-5%,14%,-9%,-1%
Cc1ccc(Nc2nc(-c3ccccc3)cs2)nc1,?,?,?,0%,-14%
COc1ccccc1CNC(=O)CCc1ccccc1,-5%,28%,?,10%,5%
Cc1ccsc1/C=N/NC(=O)c1nnn(-c2nonc2N)c1-c1ccccc1,?,20µM*,7.1µM*,0%,-14%
Cc1cccc(C)c1OCCCCc1c(C)n[nH]c1C,0%,?,18µM*,5%,?
COc1ccc2cc3cc(C(=O)N4CCN(Cc5ccc6c(c5)OCO6)CC4)oc3nc2c1,10µM*,-5%,20%,-8%,-16%
COc1ccc(CN2CCN(CCc3ccccc3)C(CCO)C2)c(O)c1 (centres undefined),11µM*,-16%,13%,11%,0%
Cc1cc(=O)[nH]c2nnc(SCC(=O)Nc3ccc(OC(F)(F)F)cc3)n12,7%,nt,nt,nt,12%
SMILES,GLP-1R inv ag,Gal4-VP16 FLuc,RORg inh,GLP-1R agonist,HEK293 tox
Cc1ccccc1Nc1cc(C)c2c(O)cccc2n1,-16%,?,?,-2%,9%
CCOC(=O)N1CCC(=NNC(=O)c2ccc(O)cc2)CC1,4%,?,8.9µM*,4%,10%
CN1/C(=C\C(=S)NC(=O)c2cccc(Br)c2)C(C)(C)c2ccccc21,?,6.3µM*,?,-5%,-1%
CC(C)(C)OC(=O)NCc1ccc(CNC(=O)c2nc[nH]c2C(=O)NCc2ccccc2)cc1,?,nt,nt,9%,6%
CCSc1nnc(NC(=O)CSc2nccn2-c2cccc(C)c2)s1,-23%,?,11µM*,-6%,-2%
CC(C)(C)C1CCc2c(sc(NC(=O)C3c4ccccc4Oc4ccccc43)c2C(N)=O)C1 (centres undefined),0%,nt,nt,nt,4%
COCCN(CCOC)C(=O)c1cc2sc3ccccc3c2s1,8%,-5%,-7%,?,-23%
O=C(CNC(=O)c1ccc2c(c1)OCO2)N/N=C/c1cc(Br)ccc1O,?,?,20µM*,0%,10%
COc1ccc(CNC(=O)Cn2c(=O)n3nc(-c4cccc(F)c4)nc3c3ccccc32)cc1OC,10%,nt,nt,nt,-6%
CC1CCN(S(=O)(=O)c2ccc3c(c2)N(CC(=O)NC(C)C)C(=O)CS3)CC1,9%,nt,nt,nt,2%
CN(Cc1cccc2cnccc12)C(=O)CCc1nnc(CCc2ccccc2)o1,36%,20µM*,?,9%,-19%
COc1ccc(CCNC(=O)c2c(-c3ccccc3Cl)noc2C)cc1,-26%,11%,10%,3%,15%
Cc1cc2oc(C(=O)Nc3ccc(S(=O)(=O)N(C)Cc4ccccc4)cc3)cc(=O)c2cc1C,-5%,nt,nt,nt,9%
CCn1c(C(=O)N2CCC(C(=O)NCCc3ccc(C)cc3)CC2)cc2sccc21,?,nt,nt,nt,-8%
COc1cccc2sc(Nc3nnc(-c4cccs4)o3)nc12,?,2µM*,1.4µM*,-23%,-11%
Cn1c(=O)[nH]c2cc(-c3noc(-c4ccc(C#N)cc4)n3)ccc21,22%,nt,nt,-1%,-7%
O=c1c(-c2ccc(F)cc2)nc2cnc(Nc3ccccc3)nc2n1Cc1cccs1,nt,5%,0%,nt,nt
CC(=O)NCCn1c(SCC(=O)NCCC2=CCCCC2)nc2ccccc2c1=O,6%,-8%,-6%,-4%,-8%
COc1ccc2c(c1)C(c1cc(OC)c(OC)c(OC)c1)CC(=O)O2 (centres undefined),nt,6%,6%,nt,nt
Cc1ccc(-n2c(SCc3ccccc3F)nc3[nH]ncc3c2=O)cc1Cl,?,nt,nt,2%,-23%
Cc1cc(Cl)ccc1OCc1cc(=O)n2c3c(sc2n1)CCCC3,14%,nt,nt,0%,-2%
CC1=C(C(=O)N2CCCC(C(=O)c3cccc4ccccc34)C2)OCCO1 (centres undefined),-26%,13µM*,?,10%,-30%
Cc1cnc(NC(=O)c2cc3c(C)nn(Cc4ccccc4Cl)c3s2)s1,21%,4.5µM*,3.5µM*,5%,2%
CCn1ncc(Br)c1C(=O)Nc1nccs1,3%,?,13µM*,12%,11%
